Out of some 1,600 compounds screened, about 410 (26%) were called active. The list is a sample of the results. Unmarked numbers belong to inactive results.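 Rule for the calls: active = mean inhibition over triplicates above the low-control well mean plus 3 SD, set per campaign (cut at about 13% in these data); inactive = the rest.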
assay: forskolin-stimulated cAMP inhibition in U2OS – cell-based, TR-FRET, triplicate, counter-screen for MC4R biased antagonist project (AID 602193); details: parental U2OS, LANCE TR-FRET, at 6.5 µM, hits give high values;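 note: signal is single emission at 671 nm which falls as cellular cAMP rises; 0% = forskolin-stimulated wells and 100% = buffer without forskolin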

SMILES	inhibition
O=C(O)CCn1cc(/C=C/C(=O)c2ccc(Cl)cc2)c(-c2cccc(Br)c2)n1	-0.6%
O=C(Nc1nnc(Cc2ccc(Cl)cc2)s1)c1cccnc1	-0.09%
COc1ccc(-c2nc3n(c(=O)c2C#N)CCS3)c(OC)c1	-2.32%
COc1ccc(C(C)C)cc1S(=O)(=O)Nc1ncn[nH]1	0.13%
Cc1ccc(S(=O)(=O)N(C)CC(=O)OCC(=O)Nc2ccccc2)cc1	14.4% (active)
CCOC(=O)CSc1nc(N2CCOCC2)c2c(c1C#N)CC(C(C)C)OC2 (stereo not drawn)	3.57%
Cc1c(CCC(=O)O)c(=O)oc2cc(OCc3ccc(Br)cc3)ccc12	2.85%
CCOC(=O)c1c(NC(=O)CCl)sc(C(=O)N(CC)CC)c1C	17.7% (active)
CN(CC(=O)NCCc1ccccn1)S(=O)(=O)c1ccc(Cl)cc1	-1.11%
Cc1ccc(NS(=O)(=O)c2ccc(C)c(NC(=O)COc3ccc4ccccc4c3)c2)c(C)c1	2.54%
CC1(C)Cc2ccccc2-c2[nH]c(=S)[nH]c(=O)c21	22.1% (active)
CCOC(=O)c1c(-c2ccccc2)oc2cc(Br)c(O)c(C=O)c12	30.2% (active)
O=C(NCC1CCN(Cc2ccccc2Cl)CC1)Nc1cccc(Cl)c1	-1.82%
CC(=O)N1CCN(S(=O)(=O)c2c(F)cc(F)c(Cl)c2F)CC1	15.9% (active)
CCOc1ccc(Nc2nc(Cl)nc(N3CCN(c4ccc(OC)cc4)CC3)n2)cc1	11.2%
O=C(Nc1ccc(F)c([N+](=O)[O-])c1)C1CC(=O)N(Cc2ccccc2)C1 (stereo not drawn)	8.59%
CCOC(=O)C(C)n1cnc2sc(C)c(C)c2c1=O (stereo not drawn)	4.97%
O=S(=O)(NCc1ccco1)c1cnc(Cl)c(Cl)c1	21.1% (active)
Cc1ccc(-c2nnc(CN3CCN(C)CC3)o2)cc1	-0.67%
Cc1ccc(Sc2ccc(NC(=O)c3ccc(F)cc3)cc2C#N)cc1	5.25%
O=C(Nc1nccs1)c1cc(S(=O)(=O)N2CCOCC2)c(Cl)cc1Cl	10.5%
COCCCNC(=O)/C(C#N)=C/c1c(N2CCCCCC2)nc2ccccn2c1=O	9.32%
COc1ccc2oc(N)c(C=O)c(=O)c2c1	-1.23%

Reference: PubChem BioAssay AID602193 (The Scripps Research Institute Molecular Screening Center, 2012)
